According to ChEMBL document CHEMBL1201862, “PubChem BioAssay data set” (2004):
In all, about 57,000 sequences went through this assay and about 3,400 (6%) were called active. No stated cut-off is given here; in the data, active = GI50 up to about 1.1 µM and inactive = higher. The list is a sample of the results. Entries with a potency or affinity are not part of this list.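 Interpolation was linear, between the two tested concentrations surrounding the appropriate level; five concentrations were tested over 48 hours in 96-well plates. Abbreviation: GI50, concentration required for 50% inhibition of growth.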

Tested on: UO-31
Experiment: NCI tumour cell line growth inhibition, 48 h

Q: CISPLATIN, CHEMBL11359 was tested. Which GI50 did it give?
A: The GI50 was 3.36 µM.

Q: Which GI50 does the source give for “[Bis(aminomethyl)dimethylsilane]tetrachloroplatinum(IV), CHEMBL2146190” here?
A: The GI50 was 9.93 µM.

Q: How did the GI50 turn out when “[Bis(aminomethyl)ethylmethylsilane]tetrachloroplatinum(IV), CHEMBL2146192” was run?
A: The GI50 was 7.48 µM.

Q: “[Bis(aminomethyl)tetramethylenesilane]dichloropaltinum(II), CHEMBL2146205” was tested. Which GI50 did it give?
A: Its GI50 is 22.3 µM.

Q: For “[Bis(aminomethyl)dimethylsilane]dichloroplatinum (II), CHEMBL2146201”, which GI50 is on record?
A: The GI50 was 55.2 µM.

Q: With “[Bis(aminomethyl)pentamethylenesilane]tetrachloropaltinum(IV), CHEMBL2146204” as the substance, how does the GI50 read?
A: The GI50 was 0.731 µM.

Q: Which GI50 does the source give for “[Bis(aminomethyl)diethylsilane]tetrachloroplatinum(IV), CHEMBL2146203” here?
A: Its GI50 is 4.43 µM.

Q: “[Bis(aminomethyl)pentamethylenesilane]dichloropaltinum(II), CHEMBL2146202” was tested. Which GI50 did it give?
A: The GI50 was 3.21 µM.

Q: How did the GI50 turn out when “mu-(1,7-nanodiamine-N,N')bis-(cis-aminedichloroplatimum (II)), CHEMBL2146215” was run?
A: The GI50 was 44.8 µM.

Q: “cis-Bis[[(trimethylsilyl)methyl]amino]tetrachloroplatinum(IV), CHEMBL2146191” was tested. Which GI50 did it give?
A: Its GI50 is 16.2 µM.

Q: With “[Bis(aminomethyl)tetramethylenesilane]tetrachloropaltinum(IV), CHEMBL2146189” as the substance, how does the GI50 read?
A: The GI50 was 3.73 µM.
